Source: PubChem BioAssay (NCI)
This is part of a sample that, as a whole, favours compounds with a hit. Of some 83,000 tested, about 20% had one in any assay.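 Cell lines were cultured in 96-well plates, exposed to a single compound concentration, and assessed for percent growth 48 hours later.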 The source made the active and inactive calls. The calls were made as follows: active = growth percent below 10; inactive = the rest.

Experiments:
Assay in all cases: NCI-60 one-dose screen, 48 h (100 = growth as untreated, 0 = no growth, -100 = all killed)
Settings in all cases: 10 µM unless noted
SR leukemia = tested on: SR leukemia
RPMI-8226 leukemia = tested on: RPMI-8226 leukemia
OVCAR-8 ovarian = tested on: OVCAR-8 ovarian
OVCAR-5 ovarian = tested on: OVCAR-5 ovarian
OVCAR-4 ovarian = tested on: OVCAR-4 ovarian
SK-OV-3 ovarian = tested on: SK-OV-3 ovarian
OVCAR-3 ovarian = tested on: OVCAR-3 ovarian
HS 578T breast = tested on: HS 578T breast
NCI/ADR-RES ovarian = tested on: NCI/ADR-RES ovarian
T-47D breast = tested on: T-47D breast
BT-549 breast = tested on: BT-549 breast
MDA-MB-435 melanoma = tested on: MDA-MB-435 melanoma
SW-620 colon = tested on: SW-620 colon
MCF7 breast = tested on: MCF7 breast
HCT-116 colon = tested on: HCT-116 colon
HCC-2998 colon = tested on: HCC-2998 colon
KM12 colon = tested on: KM12 colon
IGROV1 ovarian = tested on: IGROV1 ovarian

Measured: growth

CC1=C2[C@@H](CC1)[C@]1(C)O[C@@](C3CCNCC3)(C[C@H]1OC(=O)CO)[C@H]2OC(=O)/C=C/c1ccccc1
inactive: SR leukemia 33.1% | RPMI-8226 leukemia 82.3% | OVCAR-8 ovarian 84.3% | OVCAR-5 ovarian 99.4% | OVCAR-4 ovarian 82.9% | SK-OV-3 ovarian 106% | OVCAR-3 ovarian 93.9% | HS 578T breast 58.4% | NCI/ADR-RES ovarian 90.3% | T-47D breast 62.6% | BT-549 breast 81.7% | MDA-MB-435 melanoma 88.6% | SW-620 colon 93.6% | MCF7 breast 74.2% | HCT-116 colon 74.5% | HCC-2998 colon 99% | KM12 colon 97.6%

CC1SC(c2ccccc2O)N(NC(=O)CCC(=O)c2nc3ncccc3[nH]2)C1=O (stereo not given)
inactive: SR leukemia 109% | RPMI-8226 leukemia 93.1% | OVCAR-8 ovarian 97% | OVCAR-5 ovarian 107% | OVCAR-4 ovarian 92.8% | SK-OV-3 ovarian 92.3% | OVCAR-3 ovarian 97% | HS 578T breast 90.2% | NCI/ADR-RES ovarian 89.6% | T-47D breast 93.6% | BT-549 breast 122% | MDA-MB-435 melanoma 102% | SW-620 colon 92.6% | MCF7 breast 98.7% | HCT-116 colon 91.2% | HCC-2998 colon 92.9% | KM12 colon 95.2%

Cc1cc(Cl)nc(N2CCN(CCNc3ccnc4cc(Cl)ccc34)CC2)n1
inactive: RPMI-8226 leukemia 13.5% | OVCAR-8 ovarian 61.5% | OVCAR-5 ovarian 66.6% | OVCAR-4 ovarian 40.1% | SK-OV-3 ovarian 56.9% | IGROV1 ovarian 61% | OVCAR-3 ovarian 60.7% | HS 578T breast 76.8% | T-47D breast 19.5% | BT-549 breast 47% | MDA-MB-435 melanoma 50.2% | SW-620 colon 45.3% | MCF7 breast 26.8% | HCT-116 colon 25.3% | KM12 colon 55.7%
active: SR leukemia -7.81% | HCC-2998 colon -3.07%

CC(=O)Nc1sc2c(c1-c1nc3ccccc3s1)CNC2
inactive: RPMI-8226 leukemia 19.1% | OVCAR-8 ovarian 23.4% | OVCAR-5 ovarian 41.8% | OVCAR-4 ovarian 33.4% | SK-OV-3 ovarian 15.9% | OVCAR-3 ovarian 36.3% | HS 578T breast 51.3% | NCI/ADR-RES ovarian 23.2% | BT-549 breast 58.1% | MDA-MB-435 melanoma 29.7% | SW-620 colon 18.8% | HCT-116 colon 18.8% | HCC-2998 colon 33.6% | KM12 colon 22.8%
active: SR leukemia 6% | T-47D breast 4.49% | MCF7 breast 5.45%

COc1ccc(Oc2ccc(/C=C/C(=O)c3cc4ccccc4oc3=O)cc2)cc1
inactive: SR leukemia 80.9% | RPMI-8226 leukemia 59.6% | OVCAR-8 ovarian 93.5% | OVCAR-5 ovarian 112% | OVCAR-4 ovarian 80.7% | SK-OV-3 ovarian 92.4% | OVCAR-3 ovarian 107% | HS 578T breast 101% | NCI/ADR-RES ovarian 85.6% | T-47D breast 84.6% | BT-549 breast 81% | SW-620 colon 103% | MCF7 breast 25.9% | HCT-116 colon 56.6% | HCC-2998 colon 108% | KM12 colon 85.9%

CCN(CC)CCCC(Cc1ccccc1)Nc1c2ccc(Cl)cc2nc2ccc(OC)cc12 (stereo not given)
active: SR leukemia -27.4% | RPMI-8226 leukemia -6.17% | T-47D breast -6.99% | MDA-MB-435 melanoma -66.5% | MCF7 breast -9.45% | HCC-2998 colon -72.1%
inactive: OVCAR-8 ovarian 36.4% | OVCAR-5 ovarian 71.1% | OVCAR-4 ovarian 30.8% | SK-OV-3 ovarian 101% | OVCAR-3 ovarian 77.4% | HS 578T breast 52.2% | NCI/ADR-RES ovarian 45% | BT-549 breast 53.3% | SW-620 colon 13.2% | HCT-116 colon 14.6% | KM12 colon 45.3%

Cc1cc(O)c(=O)cc2c1C[C@H]1CC(C)(C)/C=C/C[C@]3(C)Oc4cc(=O)c(O)cc(C)c4C[C@H]3C[C@H](O)[C@@]1(C)O2
inactive: SR leukemia 12.4% | OVCAR-5 ovarian 18.9% | IGROV1 ovarian 11.2% | OVCAR-3 ovarian 15.5% | HS 578T breast 30% | MDA-MB-435 melanoma 18.1% | SW-620 colon 13.8% | HCC-2998 colon 32.4% | KM12 colon 16.1%
active: RPMI-8226 leukemia 3.46% | OVCAR-8 ovarian 5.84% | OVCAR-4 ovarian 9.54% | SK-OV-3 ovarian -5.53% | T-47D breast 2.08% | BT-549 breast 1.38% | MCF7 breast 2.97% | HCT-116 colon 8.37%

O=C(/C=C/c1ccccc1Cl)c1cccc(OCCCCOc2cccc(C(=O)/C=C/c3ccccc3Cl)c2)c1
inactive: SR leukemia 81% | OVCAR-8 ovarian 99.9% | OVCAR-5 ovarian 101% | OVCAR-4 ovarian 106% | SK-OV-3 ovarian 100% | OVCAR-3 ovarian 112% | HS 578T breast 106% | NCI/ADR-RES ovarian 103% | T-47D breast 91.2% | BT-549 breast 116% | MDA-MB-435 melanoma 106% | SW-620 colon 99% | MCF7 breast 51.7% | HCT-116 colon 50.1% | HCC-2998 colon 104% | KM12 colon 101%
active: RPMI-8226 leukemia -6.16%

CCSc1ccnc(N)n1
inactive: SR leukemia 153% | RPMI-8226 leukemia 114% | OVCAR-8 ovarian 108% | OVCAR-5 ovarian 104% | OVCAR-4 ovarian 111% | SK-OV-3 ovarian 110% | OVCAR-3 ovarian 97.3% | HS 578T breast 117% | NCI/ADR-RES ovarian 109% | T-47D breast 104% | BT-549 breast 117% | MDA-MB-435 melanoma 112% | SW-620 colon 106% | MCF7 breast 104% | HCT-116 colon 106% | KM12 colon 108%

O=C(O)c1cn(C2CC2)c2cc(N3CCN(C(=O)N/N=C/c4cccc5ccccc45)CC3)c(F)cc2c1=O
active: BT-549 breast 6.18%
inactive: SR leukemia 88.5% | RPMI-8226 leukemia 110% | OVCAR-8 ovarian 95.3% | OVCAR-5 ovarian 110% | OVCAR-4 ovarian 98.3% | SK-OV-3 ovarian 87% | OVCAR-3 ovarian 104% | HS 578T breast 96.2% | NCI/ADR-RES ovarian 105% | T-47D breast 89.9% | MDA-MB-435 melanoma 104% | MCF7 breast 98.2% | HCT-116 colon 14.8% | HCC-2998 colon 107% | KM12 colon 101%

N#Cc1c(-c2ccccc2)nc2c(c(-c3ccccc3)nn2-c2ccccc2)c1-c1ccc(N2CCCCC2)cc1
inactive: SR leukemia 114% | RPMI-8226 leukemia 107% | OVCAR-8 ovarian 98.4% | OVCAR-5 ovarian 102% | OVCAR-4 ovarian 105% | SK-OV-3 ovarian 104% | OVCAR-3 ovarian 111% | HS 578T breast 109% | NCI/ADR-RES ovarian 100% | T-47D breast 94.5% | BT-549 breast 104% | MDA-MB-435 melanoma 99.9% | SW-620 colon 99.2% | MCF7 breast 100% | HCT-116 colon 94.2% | KM12 colon 103%

Cc1ccc(-c2csc(NC(=O)CSc3nc(N)cc(N)n3)n2)cc1
inactive: SR leukemia 42.9% | RPMI-8226 leukemia 44% | OVCAR-8 ovarian 71% | OVCAR-5 ovarian 91.2% | OVCAR-4 ovarian 64% | SK-OV-3 ovarian 88% | IGROV1 ovarian 74.1% | OVCAR-3 ovarian 73.2% | HS 578T breast 87.6% | T-47D breast 19.6% | BT-549 breast 52.1% | MDA-MB-435 melanoma 63.2% | SW-620 colon 93.6% | MCF7 breast 50.6% | HCT-116 colon 41.8% | HCC-2998 colon 86.8% | KM12 colon 77.5%

COC(=O)/C=C1/SC(=NCc2ccccc2)N(CCc2c[nH]c3ccccc23)C1=O
inactive: SR leukemia 29.8% | RPMI-8226 leukemia 52.4% | OVCAR-8 ovarian 67.6% | OVCAR-5 ovarian 110% | OVCAR-4 ovarian 78.1% | SK-OV-3 ovarian 111% | OVCAR-3 ovarian 79.1% | HS 578T breast 79.7% | NCI/ADR-RES ovarian 80.6% | T-47D breast 53.5% | BT-549 breast 66.9% | MDA-MB-435 melanoma 72.3% | SW-620 colon 72% | MCF7 breast 48.4% | HCT-116 colon 53.6% | HCC-2998 colon 99.8% | KM12 colon 70.4%

O=C(Nc1nc(Cl)nc(Nc2ccc(N3CCOCC3=O)cc2)n1)c1ccc(Cl)s1
inactive: RPMI-8226 leukemia 90.3% | OVCAR-8 ovarian 87.6% | OVCAR-5 ovarian 99% | OVCAR-4 ovarian 102% | SK-OV-3 ovarian 99% | OVCAR-3 ovarian 102% | HS 578T breast 89.8% | T-47D breast 71.7% | BT-549 breast 106% | MDA-MB-435 melanoma 96.4% | SW-620 colon 76.1% | MCF7 breast 59.1% | HCT-116 colon 84.3% | HCC-2998 colon 82.3% | KM12 colon 90.6%
active: SR leukemia 7.06%

O=c1cc(C(F)(F)F)c2cc(-c3cc4ccccc4c(=O)o3)c(O)cc2o1
inactive: SR leukemia 85.5% | RPMI-8226 leukemia 17.7% | OVCAR-8 ovarian 87% | OVCAR-5 ovarian 103% | OVCAR-4 ovarian 64% | SK-OV-3 ovarian 73.3% | OVCAR-3 ovarian 56.9% | HS 578T breast 79.5% | NCI/ADR-RES ovarian 78.9% | T-47D breast 49.4% | BT-549 breast 63.6% | MDA-MB-435 melanoma 72.8% | SW-620 colon 86.1% | MCF7 breast 77.4% | HCT-116 colon 71.7% | HCC-2998 colon 92.8% | KM12 colon 76.5%

COc1ccc2c(c1)oc1c(C)c3c(c(C)c12)C(=O)N(CCOS(C)(=O)=O)C3=O
inactive: SR leukemia 65.8% | RPMI-8226 leukemia 94% | OVCAR-8 ovarian 103% | OVCAR-5 ovarian 91.6% | OVCAR-4 ovarian 100% | SK-OV-3 ovarian 120% | OVCAR-3 ovarian 118% | HS 578T breast 109% | NCI/ADR-RES ovarian 97.7% | T-47D breast 103% | BT-549 breast 90% | MDA-MB-435 melanoma 94.9% | SW-620 colon 94.2% | MCF7 breast 73.7% | HCT-116 colon 94.1% | HCC-2998 colon 100% | KM12 colon 107%

C/C(=N\Nc1ccccc1)c1ccc(NC2=CC(=O)c3ccccc3C2=O)cc1
inactive: SR leukemia 59.2% | RPMI-8226 leukemia 64.3% | OVCAR-8 ovarian 59.8% | OVCAR-5 ovarian 72.5% | OVCAR-4 ovarian 43% | SK-OV-3 ovarian 65.3% | OVCAR-3 ovarian 15.4% | HS 578T breast 65.5% | NCI/ADR-RES ovarian 54% | T-47D breast 38.8% | BT-549 breast 76.3% | MCF7 breast 30.4% | HCT-116 colon 51% | HCC-2998 colon 77.9% | KM12 colon 43.7%
active: MDA-MB-435 melanoma -80.3%

O=C(/C=C/C12c3ccccc3C(c3ccccc31)C1C(=O)NC(=O)C12)c1ccc(Cl)cc1Cl (stereo not given)
inactive: OVCAR-8 ovarian 11.1% | OVCAR-5 ovarian 37.6% | OVCAR-4 ovarian 42.9% | SK-OV-3 ovarian 49.9% | HS 578T breast 30.5% | BT-549 breast 14.6% | HCC-2998 colon 68.2% | KM12 colon 17.4%
active: SR leukemia 2.74% | RPMI-8226 leukemia -22.3% | OVCAR-3 ovarian -29.3% | NCI/ADR-RES ovarian 5.85% | T-47D breast 9.41% | MDA-MB-435 melanoma -0.0298% | SW-620 colon 5.09% | MCF7 breast 6.75% | HCT-116 colon 2.09%
